Among all 68,000 compounds or so, about 2,700 (4%) showed an effect of 50% or more. The list comes from a sample in which strong results are over-represented; it also holds similar structures and randomly drawn compounds.
Each molecule was assayed on Plasmodium berghei (assay: Screen against P. berghei liver stage (PbLuc), transformed with Luciferase, at 2uM). Details: tested at 2 uM.
Format: functional, HepG2

Row | SMILES | INHIBITION [%]
1 | COC(=O)Cn1c(=O)[nH]c2cn(-c3ccc(F)cc3)c(=O)n21 | -3.97
2 | CC(C)CNC(=O)c1ccc2c(=O)n(-c3ccccc3)cnc2c1 | 43.75
3 | CCCOCC(=O)NS(=O)(=O)c1ccc2c(c1)OCCCO2 | -16.42
4 | COc1ccc(Cc2noc(-c3ccc(NC(C)CO)nc3)n2)cc1 (configuration not stated) | 43.44
5 | COC(=O)c1sccc1NC(=O)C1CCCN1C(=O)c1ccco1 (configuration not stated) | -16.52
6 | O=C(Nc1ccccc1C(=O)NCCN1CCOCC1)c1ccco1 | -4.93
7 | COC(=O)CC1CCCCN1CC(=O)Nc1cc(F)ccc1F (configuration not stated) | 30.82
8 | COc1cc(F)ccc1C(C(=O)O)N(C)Cc1ccon1 (configuration not stated) | 12.55
9 | Cc1ccoc1C(=O)NC1CCN(Cc2cccc3ccccc23)CC1 | 3.48
10 | COc1nccc(N2CC[C@H](N3CCOCC3)[C@H](CCCO)C2)c1C#N | -47.16
11 | COc1cccc(CN2CCCC(c3nn(C)c4nccnc34)C2)c1 (configuration not stated) | 22.81
12 | CC1(C)COCCN1C(=O)CCc1nc(-c2ccccn2)no1 | -4.89
13 | C=C(C)COc1cccc(CN(C)C(C)c2nccs2)c1 (configuration not stated) | -10.78
14 | O=C(NC1CCCN(c2ccccc2Cl)C1)c1nc(=O)[nH][nH]1 (configuration not stated) | 8.05
15 | CN(C)C(=O)N1CCN(CCn2nc3ccccn3c2=O)CC1 | 50.32
16 | Cc1ccc(CCNc2ncc(C)c(-c3ccnn3C)n2)s1 | -33.54
17 | Cn1cc(C2CC3(CCN(C(=O)c4cccs4)CC3)NC2=O)cn1 (configuration not stated) | -16.25
18 | CCC1CN(Cc2nnc(C3CC3)o2)CCN1CCOC (configuration not stated) | 66.64
19 | Cc1nc(NCc2ccc(C)o2)cc(C2CCNCC2)n1 | 7.42
20 | O=C(N[C@@H]1CCN(Cc2cc3ccccc3s2)C[C@H]1O)c1cccnc1 | 60.35
21 | Cc1ncsc1CN1Cc2cnn(C)c2C(COCC2CC2)C1 (configuration not stated) | 50.17
22 | CN(C)CC(=O)N1CCC2(CC(=O)N(c3cccc(C#N)c3)C2)C1 (configuration not stated) | -3.08
23 | Cc1c(NC(=O)CN2CCN(C3CCCC3)C(=O)C2)cnn1C | 17.24

Row | SMILES | INHIBITION [%]
24 | Cc1ncc(S(C)(=O)=O)c(N2CCCCCC2)n1 | 2.97
25 | O=C(Cn1nc(Br)nc1Br)N1CCCC1 | -14.58
26 | CCn1cc(CNc2ccc(F)c(N3CCCS3(=O)=O)c2)cn1 | 67.51
27 | Cc1nn(C)cc1Cn1c(=O)c(C)nc2ccccc21 | 21.57
28 | CCOCCn1c(=O)[nH]c2cc(C(=O)N(C)Cc3nc(C)cs3)ccc21 | 51.98
29 | CN1CCC(c2n[nH]c(=O)n2-c2cccc(Cl)c2)CC1 | -8.16
30 | CSc1nccc(N2CCC3(CCCN(CCc4ccccc4)C3)C2)n1 (configuration not stated) | -31.44
31 | CO[C@@H]1CCN(C(=O)c2ccsc2)[C@@H]2CN(CC3CC3)C[C@@H]21 | 54.01
32 | CCS(=O)(=O)NC1CCCN(c2ccc(F)cc2C)C1=O (configuration not stated) | -13.11
33 | Cc1ccc(CN2Cc3ccnn3CC(COCc3cccnc3)C2)o1 (configuration not stated) | 49.25
34 | CC(C)CCc1nc(CNCC2CCCN2c2cccnn2)cs1 (configuration not stated) | 15.47
35 | Cc1cnn(CC2CN(Cc3nc(-c4cccnc4)no3)CCO2)c1 (configuration not stated) | 12.75
36 | Nc1ncccc1CN1CCCn2nc(CCC(=O)NC3CC3)cc2C1 | 26.82
37 | Cc1nn(C)c(C)c1C1CCCN1Cc1nc(C)c2ccccc2n1 (configuration not stated) | 5.1
38 | CC(=O)N(C)C1CCN(c2ncc3c(n2)CCN3c2ccccc2)C1 (configuration not stated) | -13.72
39 | CC/C=C(/C)C(=O)NS(=O)(=O)c1ccc(C#N)c(C(F)(F)F)c1 | 57
40 | COc1ccc(C)cc1-n1c(COC(C)C)n[nH]c1=O | -19.78
41 | O=C([C@H]1C[C@@H]2CCN(C3CCOCC3)C[C@H]2O1)N1CCCC1 | 18.65
42 | CCN(CC)CCCNC(=O)c1nn(CC)cc1Cl | 24.34
43 | CC(C)N1CC(NC(=O)c2ccc(Cl)s2)CC1=O (configuration not stated) | -28.5
44 | CN(C)C(=O)N1CCC2(CC1)CN(CC1CC1)CC21CCNC1=O (configuration not stated) | 35.89
45 | CN(Cc1nc(CC2CC2)no1)CC1Cc2ccccc2O1 (configuration not stated) | 44.37
46 | CC(=O)c1c(F)cccc1NCC(O)C(C)(C)C (configuration not stated) | 53.44

Row | SMILES | INHIBITION [%]
47 | COc1c(CNCCC(=O)NC2CCCC2)c(C(C)C)nn1C | -5.09
48 | COc1nc2ccn(CCNc3cc(C)ccn3)c(=O)c2cc1C#N | 55.39
49 | O=C(NCCCn1cccn1)N1CCCC1c1cccs1 (configuration not stated) | -13.45
50 | COc1ccc(F)cc1S(=O)(=O)N1CCC(OC)CC1 | 28.55
51 | CN(CC(=O)Nc1ccncc1)CC1CCCN1c1cccnn1 (configuration not stated) | -22.08
52 | COCc1nc(C(=O)N2CCCC(n3ccnc3)C2)cs1 (configuration not stated) | 28.54
53 | O=C(NCCc1cccs1)[C@]12COC[C@H]1CN(C1CCOCC1)C2 | 17.24
54 | NC(=O)c1ccc(CN2CCC(N3CCCC3)CC2)cc1 | -29.69
55 | CC(C)c1nn(C)c(Cl)c1CNCc1ccc2c(c1)OCO2 | 35.65
56 | Cc1cc(C[C@@H]2COC[C@@H]2NC(=O)CN2CCc3ccccc3C2)on1 | 54.49
57 | CCc1cc(=O)[nH]c(SCc2ccccn2)n1 | 8.41
58 | Cn1cc(CN2CCOC(c3cccc(-c4cccc(F)c4)n3)C2)cn1 (configuration not stated) | 53.16
59 | CNC(=O)c1cccc(NC(=O)NCc2ccccc2)c1C | -7.16
60 | CNC(=O)c1cc2c(nc1NCC1CC1)CCN(CC1CC1)CC2 | 11.18
61 | CN(C)C(=O)c1ccc2ccc(N3CCN(CC4CC4)CC3)n2c1 | 19.96
62 | CC(C)c1ccc(CS(=O)(=O)Cc2nc(N)nc(N(C)C)n2)cc1 | 64.9
63 | COc1cc(-c2nc3c([nH]2)CCCNC3=O)ccc1O | -58.91
64 | Cn1cc(C2COC3(CCN(C(=O)Cn4cccn4)CC3)C2)cn1 (configuration not stated) | 12.36
65 | COc1ccc(OC)c(-c2nc(CN(C)Cc3nncn3C)c(C)o2)c1 | -5.6
66 | CC(C)c1nn(C)c(N(C)C)c1CNCc1ccnc(N(C)C)c1 | 1.36
67 | COCCN(C)C(=O)c1nc2c(s1)CCCN2C | 32.04

Source: ChEMBL document CHEMBL4513216, “Probing the Open Global Health Chemical Diversity Library for Multistage-Active Starting Points for Next-Generation Antimalarials” (ACS Infect Dis, 2020)
